PubChem BioAssay AID434970 (Sanford-Burnham Center for Chemical Genomics, 2010)
Screen size: about 11,000 compounds; about 310 (2.8%) were called active. Rule as the data show it: active = activity change below about -85%; inactive = the rest. What follows is part of a selection rich in actives, with near analogues and random picks from the rest.

System: intestinal alkaline phosphatase [Mus musculus]
Assay: mouse intestinal phosphatase enzyme activation – biochemical, luminescence, single concentration, confirmation (AID 434970)
Details: purified mouse IAP, CDP-Star luminescence, 30 min, at 10 µM; activation factor: measured here: IAP activation factor, stronger effect = higher value; activity change, negative = activation: stronger effect = lower value

| SMILES | activation factor | activity change, negative = activation |
| --- | --- | --- |
| Cc1ccc(NC2=NC(C(=O)Nc3ccc(C)c(C)c3)CC(=O)N2)cc1 (stereo not given) | 0.958 | 4.15% (inactive) |
| C[C@@H]1CN([C@@H](C)CO)C(=O)Cc2cc(NC(=O)Nc3cccc4ccccc34)ccc2O[C@@H]1CN(C)Cc1ccc(C(F)(F)F)cc1 | 1.75 | -75% (inactive) |
| COC(=O)c1sccc1NC(=O)C12CC3CC(CC(C3)C1)C2 | 1.03 | -2.7% (inactive) |
| CCOc1ccc(NC(=O)N2CCC(C(=O)c3ccc(F)cc3)CC2)cc1 | 1.07 | -7.1% (inactive) |
| COc1ccc(CCn2c(C)cc(C(=O)CSc3nnc(N)s3)c2C)cc1 | 0.959 | 4.1% (inactive) |
| CN(C)S(=O)(=O)n1cnc(-c2ccccc2)c1-c1ccccc1 | 1.06 | -5.85% (inactive) |
| C[C@H](CO)N1C[C@H](C)[C@H](CN(C)Cc2ccccc2)Oc2ccc(NC(=O)Nc3ccc(F)cc3)cc2C1=O | 1.54 | -53.5% (inactive) |
| Cc1ccc(NC(=O)NC2CCCCCCC2)cc1C | 2.56 | -156% (active) |
| COc1ccccc1CNC(=O)CCCOc1cc(=O)n(C)c2ccccc12 | 0.997 | 0.3% (inactive) |
| FC(F)(F)c1nnc2sc(-c3cccs3)nn12 | 0.967 | 3.3% (inactive) |
| Cc1cc(C)c2c(n1)nn1c(NCCOCCO)cc(C)nc21 | 0.968 | 3.25% (inactive) |
| COc1ccc(Cl)cc1C(=O)Nc1ccc2c(c1)OCO2 | 1.1 | -10.2% (inactive) |
| CC[C@]12c3[nH]c4cc(CCC(=O)N(C)C)ccc4c3CCN1C(=O)[C@@H](CC(=O)NCCN1CCOCC1)C[C@@H]2C(=O)N1CCN(C(=O)C2CC2)CC1 | 1.07 | -6.6% (inactive) |
| O=C(NCCc1ccc(F)cc1)N1CCOCC1 | 1.01 | -0.6% (inactive) |
| CC(NC(=S)NCc1ccc(F)cc1)C12CC3CC(CC(C3)C1)C2 (stereo not given) | 4.19 | -319% (active) |
| O=C(COc1ccccc1Cl)OCC(=O)N1CCN(S(=O)(=O)c2ccccc2)CC1 | 0.883 | 11.7% (inactive) |
| Cc1ccc(CC(NC(=O)C2CCCCC2)C(=O)O)cc1 (stereo not given) | 1.07 | -6.55% (inactive) |
| CC(CNC(=S)Nc1cc(F)cc(F)c1)CSc1ccc(Cl)cc1 (stereo not given) | 1.3 | -29.9% (inactive) |
| CC(C)(C)c1nc(NC(=O)Nc2ccccc2)sc1Br | 2.12 | -112% (active) |
| COc1ccc(C2C(C(=O)N3CCN(c4ccccc4F)CC3)c3ccccc3C(=O)N2C)cc1 (stereo not given) | 1.09 | -9.15% (inactive) |
| CC1(C)CC(=O)C2=C(C1)NC(=O)CC2C(=O)NCc1ccc(F)cc1 (stereo not given) | 1.3 | -29.9% (inactive) |
| CCOC(=O)c1ccc(-n2c(C)nc3c(cnn3-c3ccc(Cl)cc3)c2=O)cc1 | 0.964 | 3.55% (inactive) |
| O=C(Nc1cccc(Cl)c1)Nc1nc(-c2ccccc2)cs1 | 2.16 | -116% (active) |
| CC[C@]12c3[nH]c4ccc(Cl)cc4c3CCN1C(=O)[C@@H](CC(=O)NCCC1=CCCCC1)C[C@@H]2C(=O)N1CCN(C(=O)c2ccco2)CC1 | 1.08 | -8.45% (inactive) |
| C[C@H](CO)N1C[C@H](C)[C@@H](CN(C)S(=O)(=O)c2ccccc2)Oc2ccc(NC(=O)Nc3ccccc3)cc2C1=O | 2.62 | -162% (active) |
| O=C(CCCOc1ccccc1)Nc1nncs1 | 1.02 | -1.6% (inactive) |
| Cc1ccc(NC(=O)NCC2CCN(Cc3cccc(Cl)c3)CC2)c(Cl)c1 | 2.2 | -120% (active) |
| COc1cccc(NC(=O)CC2COc3ccccc3O2)c1 (stereo not given) | 1.15 | -15% (inactive) |

| SMILES | activation factor | activity change, negative = activation |
| --- | --- | --- |
| COC(=O)c1c(NC(=O)Nc2ccc(Cl)cc2)sc(C)c1C | 0.99 | 1% (inactive) |
| CC/C(=N\n1nnnc1Nc1ccccc1)c1ccccc1 | 1.02 | -2.45% (inactive) |
| COc1ccccc1NC(=O)CCNS(=O)(=O)c1ccc2[nH]c(=O)oc2c1 | 0.265 | 73.5% (inactive) |
| CCc1ccc(NC(=O)NCC2CCN(Cc3cccc(Cl)c3)CC2)cc1 | 2.2 | -120% (active) |
| CCOc1ccc(NC(=O)CC(c2ccccc2)c2ccc(F)cc2)cc1 (stereo not given) | 1.44 | -43.6% (inactive) |
| CC(C)C(NC(=S)NCc1ccccc1)C(=O)O (stereo not given) | 0.93 | 7% (inactive) |
| CC(C)CCNC(=O)COc1ccc2c(c1)C(=O)CC(C)(C)O2 | 1 | -0.15% (inactive) |
| OC[C@@H]1[C@@H](c2ccc(F)cc2)C(c2ccccc2)=NN1c1ccccc1 | 1.73 | -72.9% (inactive) |
| Cc1ccccc1NC(=S)NCCC(c1ccccc1)c1ccccc1 | 1.96 | -96% (active) |
| CN(c1cccc(NC(=O)Nc2cccc(Cl)c2)c1)S(C)(=O)=O | 2.47 | -147% (active) |
| CCC1(COC(=O)Nc2cccc(Cl)c2)COC1 | 1.16 | -16.4% (inactive) |
| Cc1ccc2c(c1)nnn2C1CCN(S(C)(=O)=O)CC1 | 0.904 | 9.55% (inactive) |
| COc1ccc(CNC(=S)Nc2ccc(F)c(Cl)c2)cc1OC | 1.56 | -56.2% (inactive) |
| O=C(NN1C(=O)CSC1=S)C(=O)NN1C(=O)CSC1=S | 0.0825 | 91.8% (inactive) |
| CC(/C=N/n1cnnc1)=C\c1ccccc1 | 1.02 | -1.9% (inactive) |
| C#CCOCCOCCOCCNc1nc(N2CCN(C(=O)CCCCCCCCCCNC(=O)Cn3cc(C[C@@H](C)O)nn3)CC2)nc(N2CCN(C(=O)CCCCCCCCCCNC(=O)[C@H](CCCN=C(N)N)n3cc(C[C@@H](C)CC)nn3)CC2)n1 | 5.68 | -468% (active) |
| COc1cc(NC(=O)NCC2CCN(Cc3ccc(C)cc3)CC2)cc(OC)c1OC | 1.88 | -88.3% (inactive) |
| COc1cccc(C(=O)NC2CCN(C(=O)N3CCCCC3)CC2)c1 | 1.09 | -9.3% (inactive) |
| COc1ccc(-n2c(COc3ccccc3)nnc2SCC(N)=O)cc1 | 0.967 | 3.3% (inactive) |
| CCC(NC(=O)Nc1cc(OC)c(OC)c(OC)c1)(C(F)(F)F)C(F)(F)F | 1.8 | -80.2% (inactive) |
| O=C(O)[C@H]1CC=C[C@H]2CCN(Cc3ccc(Cl)c(Cl)c3)C(=O)[C@@H]12 | 1.05 | -5.25% (inactive) |
| O=C(NCCc1ccc(Cl)cc1)Nc1cccc(Cl)c1 | 1.92 | -92.5% (inactive) |
| Cc1cc(NC(=O)Cn2c(=O)c3c(ncn3CC(C)C)n(Cc3ccccc3)c2=O)no1 | 1.09 | -9.3% (inactive) |
| Cc1cc(C)cc(NC(=O)Nc2ccc3c(c2)N(C)C(=O)CS3)c1 | 2.54 | -154% (active) |
| O=C(CSc1nnc(Cn2nnc3ccccc32)o1)Nc1ccc(Cl)cc1 | 0.985 | 1.5% (inactive) |
| COC(=O)[C@@]1(C)[C@H]2C(=O)N(C)C(=O)[C@H]2[C@H]2CN=C(SCc3ccc(Cl)cc3)N21 | 1.1 | -9.6% (inactive) |
| S=C(NCCC(c1ccccc1)c1ccccc1)Nc1ccc(Cl)cc1 | 2.1 | -110% (active) |
